The source made the active and inactive calls. The rule behind the calls is not given here.

A short description of the assay: Dengue virus CPE inhibition, flavivirus guanylyltransferase probe project, cell-based, secondary screen (AID 624071). To be noted: Dengue virus CPE inhibition assay, cell viability; series mostly up to 100 µM; CPE inhibition: at the top concentration.
For `O=[N+]([O-])c1cccc(S(=O)(=O)Nc2cc(Sc3nc4ccccc4s3)c(O)c3ccccc23)c1`, the “CPE inhibition” value is 0% (inactive). With `O=C(O)CSc1cc(NS(=O)(=O)c2cccc([N+](=O)[O-])c2)c2ccccc2c1O`, the “CPE inhibition” value was 0% (inactive). On to `O=S(=O)(Nc1cc(Sc2ccccc2)c(O)c2ccccc12)c1ccc(F)cc1`, for which the “CPE inhibition” value was 0% (inactive). Consider `Cn1c(=O)c2[nH]c(-c3ccc(Cl)cc3)c(O)c2n(C)c1=O`, for which the “CPE inhibition” value was 0% (inactive). Regarding `O=C(O)CSc1cc(NS(=O)(=O)c2ccc(F)cc2)c2ccccc2c1O`, the “CPE inhibition” value was 0% (inactive). For `Cc1cc(F)ccc1S(=O)(=O)Nc1cc(SCC(=O)O)c(O)c2ccccc12` the value was 0% (inactive).

As for `Cn1c(=O)c2[nH]c(-c3ccccc3)c(O)c2n(C)c1=O`, the “CPE inhibition” value is 0% (inactive). For `O=[N+]([O-])c1cccc(S(=O)(=O)Nc2cc(SCc3ccccc3)c(O)c3ccccc23)c1` the value was 0% (inactive); for `O=S(=O)(Nc1cc(Sc2ncn[nH]2)c(O)c2ccccc12)c1ccc(F)cc1`, 0% (inactive); for `COc1ccc(OC)c(S(=O)(=O)Nc2cc(SCC(=O)O)c(O)c3ccccc23)c1`, 0% (inactive). With `O=S(=O)(Nc1cc(Cl)c(O)c2ccccc12)c1ccc(F)cc1`, the “CPE inhibition” value was 0% (inactive). To `Cc1ccc(S(=O)(=O)Nc2cc(SCC(=O)O)c(O)c3ccccc23)cc1` belongs 0% (inactive); to `O=S(=O)(Nc1cc(SCc2ccccc2)c(O)c2ccccc12)c1ccc(Cl)cc1`, 0% (inactive); to `O=C(O)CSc1cc(NS(=O)(=O)c2cccc3cccnc23)c2ccccc2c1O`, 0% (inactive). With `Cc1cc(C)c(S(=O)(=O)Nc2cc(SCC(=O)O)c(O)c3ccccc23)c(C)c1`, the “CPE inhibition” value is 0% (inactive).

Turning to `O=C(O)CSc1cc(NS(=O)(=O)c2ccc(Cl)cc2)c2ccccc2c1O`, the “CPE inhibition” value was 0% (inactive). For `O=C(O)CSc1cc(NS(=O)(=O)c2ccc(Br)cc2)c2ccccc2c1O` the value was 0% (inactive); for `Cc1ccc(S(=O)(=O)Nc2cc(Sc3nc(C)cc(C)n3)c(O)c3ccccc23)cc1`, 0% (inactive).

Values taken from PubChem BioAssay AID624071 (Southern Research Specialized Biocontainment Screening …, 2012).
